Assay outcomes as filed in PubChem.
An excerpt weighted towards active compounds, which were near 2.3% of everything screened.
C diff HTS = inhibitors of Clostridium difficile growth | growth activity, negative = inhibition, % at 16 µg/mL (by protocol) | actives 0.25% (n = 86,000) | Clostridium difficile clinical isolate growth, OD600, 24 h; active compounds read low;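 active = mean growth activity at or below -80% and every replicate also at or below -80%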;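 also: 0% = DMSO wells and -100% = levofloxacin 16 µg/mL wells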
Pf Dd2 growth = P. falciparum Dd2 growth inhibition; SYBR Green, 72 h; active compounds read low; activity change, % at 10 µM; actives 2.3% (n = 94,000); AID 1159554; in the data active = activity change below about -80%
* hit, by the source's call; ? = inconclusive; . = not tested or not shown; ! = not active in a repeat.

SMILES | C diff HTS | Pf Dd2 growth
O=C(C1CCCC1)N1CC[C@@H]2[C@H]1c1cc(C3=CCCCC3)ccc1N[C@@H]2CO | 6.2 | -91.6*
COc1ccc2c3c([nH]c2c1)[C@H](CO)N(Cc1ccc(Cl)cc1)CC31CCN(C(=O)CN(C)C)CC1 | 8.9 | ?
C[C@@H]1CCCCO[C@@H](CN(C)S(=O)(=O)c2ccc(F)cc2)[C@H](C)CN([C@@H](C)CO)C(=O)c2cc(NC(=O)Nc3ccc(C(F)(F)F)cc3)ccc2O1 | . | 10.7
C[C@@H]1CN([C@@H](C)CO)C(=O)c2cc(NC(=O)C3CCCCC3)ccc2O[C@@H](C)CCCCO[C@H]1CN(C)C(=O)Nc1cccc2ccccc12 | -4.2 | -78.0
C[C@H](CO)N1C[C@H](C)[C@H](CN(C)Cc2ccc(-c3ccccc3)cc2)OCc2ccccc2-c2ccccc2C1=O | 7.8 | -86.9*
COc1ccc(-c2ccc([C@@H]3[C@H]4CN(C(=O)C5CCCC5)CC(=O)N4[C@H]3CO)cc2)cc1 | -4.0 | -66.4
C[C@H](CO)N1C[C@H](C)[C@H](CN(C)C(=O)Nc2ccc3c(c2)OCO3)OCCCC[C@H](C)Oc2ccc(NC(=O)C3CCCCC3)cc2C1=O | -2.6 | -46.6
Cc1noc(C)c1NC(=O)N(C)C[C@H]1OCc2ccccc2-c2c(n(C)c3ccccc23)C(=O)N([C@@H](C)CO)C[C@H]1C | -3.9 | -9.4
C[C@@H]1CN([C@H](C)CO)C(=O)c2cc(NC(=O)NC3CCCCC3)ccc2O[C@@H](C)CCCCO[C@H]1CN(C)C(=O)C1CCCCC1 | -6.2 | -61.3
C[C@@H]1CN([C@H](C)CO)C(=O)c2cc(NC(=O)C3CCCCC3)ccc2O[C@@H](C)CCCCO[C@H]1CN(C)C(=O)Nc1ccc(C(F)(F)F)cc1 | 4.7 | -68.2
COCC(=O)N1CC(=O)N2[C@H](C1)[C@@H](c1ccc(C#CC3CC3)cc1)[C@@H]2CO | 3.6 | 5.7
COc1ccc(NC(=O)Nc2ccc3c(c2)CC(=O)N([C@H](C)CO)C[C@H](C)[C@@H](CN(C)CC2CCCCC2)O3)cc1 | -0.6 | -86.2*
C[C@H]1CN([C@@H](C)CO)S(=O)(=O)c2ccc(C#CC(C)(C)O)cc2O[C@H]1CN(C)C(=O)C1CCCCC1 | -1.9 | 10.6
C[C@@H]1CCCCO[C@@H](CN(C)C(=O)Nc2cccc3ccccc23)[C@@H](C)CN([C@@H](C)CO)C(=O)c2cc(NC(=O)C3CCCCC3)ccc2O1 | 18.0 | -89.6*
C[C@@H]1CN([C@H](C)CO)C(=O)c2cc(NC(=O)Nc3ccc(C(F)(F)F)cc3)ccc2O[C@@H](C)CCCCO[C@H]1CN(C)C(=O)Nc1ccc(C(F)(F)F)cc1 | 6.8 | -66.9
CNC[C@H]1Oc2c(NC(=O)c3ccncc3)cccc2C(=O)N([C@@H](C)CO)C[C@@H]1C | -2.2 | 14.4
COc1cccc(NC(=O)N2[C@@H]3CNC[C@H]2C3c2ccc(-c3ccccc3)cc2)c1 (stereo partly specified) | 4.5 | 6.5
Cc1ccccc1S(=O)(=O)N(C)C[C@H]1OCc2ccccc2-c2c(n(C)c3ccccc23)C(=O)N([C@H](C)CO)C[C@H]1C | . | -83.7*
CCc1csc(N2[C@H](C#N)[C@H](c3ccccc3-c3ccc(F)cc3)[C@H]2CO)n1 | -0.6 | -92.6*
COc1cccc(CN2CC3(CN(Cc4ccccn4)C3)c3c([nH]c4cc(OC)ccc34)[C@H]2CO)c1 | 12.7 | -86.9*
C[C@@H]1CCCCO[C@H](CN(C)C(=O)Nc2ccc(F)cc2)[C@H](C)CN([C@@H](C)CO)C(=O)c2cc(NC(=O)C3CCCCC3)ccc2O1 | 5.5 | -74.9
O=S(=O)(c1cccs1)N1CCCCN2[C@H](CO)[C@@H](c3ccc(Br)cc3)[C@H]2C1 | -0.5 | -10.6
C/C=C/c1ccc(C2[C@@H]3CN(Cc4ccc5c(c4)OCO5)C[C@H]2N3)cc1 (stereo partly specified) | 2.0 | -94.1*!
COc1ccccc1C#Cc1ccc([C@@H]2[C@@H](C#N)N(C(=O)C3CCCCC3)[C@@H]2CO)cc1 | -3.1 | -51.2
CCc1csc(N2[C@H](C#N)[C@@H](c3ccc(-c4ccc(F)cc4)cc3)[C@@H]2CO)n1 | 0.8 | -11.6
COc1cccc(CN2CC3(CCN(Cc4ccccn4)CC3)c3c([nH]c4cc(OC)ccc34)[C@H]2CO)c1 | 4.6 | -83.5*
COc1ccc(NC(=O)N(C)C[C@H]2Oc3c(NC(=O)Nc4c(C)noc4C)cccc3C(=O)N([C@@H](C)CO)C[C@@H]2C)cc1 | . | 11.4
